Activity calls are given as the source filed them. How the source made its calls: active means hit-call score of the fitted dose curve at least 0.9, where 1 is the maximum; inactive means score below 0.9.
Experiments:
Conditions in all cases: mRNA level, 48 h; actives raise or lower the signal
[1] = read-out: Fatty acid synthase (Homo sapiens) (UniProt P49327); experiment: LTEA_HepaRG_FASN: Life Technologies and Expression Analysis (LTEA) Assay for Fatty Acid Synthase (FASN) using HepaRG (AID 2283448)
Procedure, shortened: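 Cells were plated, cultured 48 h, switched to serum-free induction medium, then dosed in duplicate (max 100 uM, half-log dilutions, 0.5% DMSO) for 48 h. RNA was then isolated and FASN quantified by qRT-PCR.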

[2] = read-out: Cyclin D2 (CCND2), CCND2 (gene 894); experiment: LTEA_HepaRG_CCND2: Life Technologies and Expression Analysis (LTEA) Assay for Cyclin D2 (CCND2) using HepaRG (AID 2283449);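 further: CCND2 transcript measured by TaqMan qRT-PCR and normalised to three housekeeping genes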
Procedure, shortened: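 HepaRG, 48 h dosing, 8-pt half-log curve from 100 uM, 0.5% DMSO; duplicate wells. Readout: CCND2 transcript by microfluidic qRT-PCR, housekeeping-normalised; bidirectional fit vs DMSO baseline.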

[3] = read-out: Cyclin Dependent Kinase Inhibitor 1A (CDKN1A), CDKN1A (gene 1026); experiment: LTEA_HepaRG_CDKN1A: Life Technologies and Expression Analysis (LTEA) Assay for Cyclin Dependent Kinase Inhibitor 1A (CDKN1A) using HepaRG (AID 2283450)
Procedure, shortened: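 Differentiated HepaRG cells in serum-free induction medium, exposed 48 h in duplicate to eight half-log concentrations up to 100 uM in 0.5% DMSO. mRNA measured by TaqMan qRT-PCR, normalized to ACTB, GAPDH, POLR2A; bidirectional fit versus DMSO.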

[4] = read-out: catalase (CAT), CAT (gene 847); experiment: LTEA_HepaRG_CAT: Life Technologies and Expression Analysis (LTEA) Assay for catalase (CAT) using HepaRG (AID 2283452);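 on AC50: TaqMan qRT-PCR signal normalized to ACTB GAPDH and POLR2A housekeeping genes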
Procedure, shortened: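 HepaRG cells in serum-free induction medium, 0.5% DMSO vehicle, exposed 48 h in duplicate over 8 half-log concentrations from 100 uM. CAT mRNA measured by qRT-PCR, normalized to ACTB, GAPDH, POLR2A; bidirectional fit versus DMSO.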

[5] = read-out: flavin-containing dimethylaniline monooxygenases 3 (FMO3), FMO3 (gene 2328); experiment: LTEA_HepaRG_FMO3: Life Technologies and Expression Analysis (LTEA) Assay for flavin-containing dimethylaniline monooxygenases 3 (FMO3) using HepaRG (AID 2283453);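 on AC50: FMO3 transcript by TaqMan qRT-PCR normalized to ACTB GAPDH and POLR2A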
Procedure, shortened: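 FMO3 transcript quantified by TaqMan qRT-PCR against three housekeeping genes after 48 h chemical exposure of HepaRG cells. Eight-point half-log series, top 100 uM, 0.5% DMSO vehicle; phenobarbital 1mM induction control; up- or down-regulation fitted.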

[6] = read-out: Cytochrome P450 (CYP1A1), CYP1A1 (gene 1543); experiment: LTEA_HepaRG_CYP1A1: Life Technologies and Expression Analysis (LTEA) Assay for Cytochrome P450 (CYP1A1) using HepaRG (AID 2283454)
Procedure, shortened: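 Differentiated human HepaRG cells, after 48 h plating, exposed in duplicate for 48 h in serum-free induction medium to 8 half-log concentrations up to 100 uM in 0.5% DMSO. CYP1A1 mRNA by qRT-PCR, normalized to ACTB/GAPDH/POLR2A; bidirectional fit versus DMSO.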

[7] = read-out: CFLAR gene, CFLAR (gene 8837); experiment: LTEA_HepaRG_CFLAR: Life Technologies and Expression Analysis (LTEA) Assay for CFLAR gene using HepaRG (AID 2283455)
Procedure, shortened: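 qRT-PCR read-out (Fluidigm/TaqMan) of CFLAR mRNA, normalized to three housekeeping genes, in differentiated human HepaRG cells after 48 h chemical exposure; 8-point half-log series from 100 uM in 0.5% DMSO; bidirectional curve fitting versus DMSO.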

[8] = read-out: Forkhead box O1 (FOXO1), FOXO1 (gene 2308); experiment: LTEA_HepaRG_FOXO1: Life Technologies and Expression Analysis (LTEA) Assay for Forkhead box O1 (FOXO1) using HepaRG (AID 2283456)
Procedure, shortened: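 HepaRG, 48 h exposure, 8-pt half-log series from 100 uM in 0.5% DMSO, duplicates; Fluidigm qRT-PCR mRNA, housekeeping-normalised; bidirectional fit vs DMSO baseline.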

[9] = read-out: Cyclin D1 (CCND1), CCND1 (gene 595); experiment: LTEA_HepaRG_CCND1: Life Technologies and Expression Analysis (LTEA) Assay for Cyclin D1 (CCND1) using HepaRG (AID 2283451)
Procedure, shortened: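 Differentiated HepaRG cells exposed 48 h in serum-free induction medium to eight half-log concentrations from 100 uM top, 0.5% DMSO, duplicates. CCND1 mRNA measured by Fluidigm TaqMan qRT-PCR, normalised to ACTB, GAPDH, POLR2A; bidirectional fit.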

Measured: AC50

Chain of Fatty acid synthase (Homo sapiens) (P49327 whole entry, looked up): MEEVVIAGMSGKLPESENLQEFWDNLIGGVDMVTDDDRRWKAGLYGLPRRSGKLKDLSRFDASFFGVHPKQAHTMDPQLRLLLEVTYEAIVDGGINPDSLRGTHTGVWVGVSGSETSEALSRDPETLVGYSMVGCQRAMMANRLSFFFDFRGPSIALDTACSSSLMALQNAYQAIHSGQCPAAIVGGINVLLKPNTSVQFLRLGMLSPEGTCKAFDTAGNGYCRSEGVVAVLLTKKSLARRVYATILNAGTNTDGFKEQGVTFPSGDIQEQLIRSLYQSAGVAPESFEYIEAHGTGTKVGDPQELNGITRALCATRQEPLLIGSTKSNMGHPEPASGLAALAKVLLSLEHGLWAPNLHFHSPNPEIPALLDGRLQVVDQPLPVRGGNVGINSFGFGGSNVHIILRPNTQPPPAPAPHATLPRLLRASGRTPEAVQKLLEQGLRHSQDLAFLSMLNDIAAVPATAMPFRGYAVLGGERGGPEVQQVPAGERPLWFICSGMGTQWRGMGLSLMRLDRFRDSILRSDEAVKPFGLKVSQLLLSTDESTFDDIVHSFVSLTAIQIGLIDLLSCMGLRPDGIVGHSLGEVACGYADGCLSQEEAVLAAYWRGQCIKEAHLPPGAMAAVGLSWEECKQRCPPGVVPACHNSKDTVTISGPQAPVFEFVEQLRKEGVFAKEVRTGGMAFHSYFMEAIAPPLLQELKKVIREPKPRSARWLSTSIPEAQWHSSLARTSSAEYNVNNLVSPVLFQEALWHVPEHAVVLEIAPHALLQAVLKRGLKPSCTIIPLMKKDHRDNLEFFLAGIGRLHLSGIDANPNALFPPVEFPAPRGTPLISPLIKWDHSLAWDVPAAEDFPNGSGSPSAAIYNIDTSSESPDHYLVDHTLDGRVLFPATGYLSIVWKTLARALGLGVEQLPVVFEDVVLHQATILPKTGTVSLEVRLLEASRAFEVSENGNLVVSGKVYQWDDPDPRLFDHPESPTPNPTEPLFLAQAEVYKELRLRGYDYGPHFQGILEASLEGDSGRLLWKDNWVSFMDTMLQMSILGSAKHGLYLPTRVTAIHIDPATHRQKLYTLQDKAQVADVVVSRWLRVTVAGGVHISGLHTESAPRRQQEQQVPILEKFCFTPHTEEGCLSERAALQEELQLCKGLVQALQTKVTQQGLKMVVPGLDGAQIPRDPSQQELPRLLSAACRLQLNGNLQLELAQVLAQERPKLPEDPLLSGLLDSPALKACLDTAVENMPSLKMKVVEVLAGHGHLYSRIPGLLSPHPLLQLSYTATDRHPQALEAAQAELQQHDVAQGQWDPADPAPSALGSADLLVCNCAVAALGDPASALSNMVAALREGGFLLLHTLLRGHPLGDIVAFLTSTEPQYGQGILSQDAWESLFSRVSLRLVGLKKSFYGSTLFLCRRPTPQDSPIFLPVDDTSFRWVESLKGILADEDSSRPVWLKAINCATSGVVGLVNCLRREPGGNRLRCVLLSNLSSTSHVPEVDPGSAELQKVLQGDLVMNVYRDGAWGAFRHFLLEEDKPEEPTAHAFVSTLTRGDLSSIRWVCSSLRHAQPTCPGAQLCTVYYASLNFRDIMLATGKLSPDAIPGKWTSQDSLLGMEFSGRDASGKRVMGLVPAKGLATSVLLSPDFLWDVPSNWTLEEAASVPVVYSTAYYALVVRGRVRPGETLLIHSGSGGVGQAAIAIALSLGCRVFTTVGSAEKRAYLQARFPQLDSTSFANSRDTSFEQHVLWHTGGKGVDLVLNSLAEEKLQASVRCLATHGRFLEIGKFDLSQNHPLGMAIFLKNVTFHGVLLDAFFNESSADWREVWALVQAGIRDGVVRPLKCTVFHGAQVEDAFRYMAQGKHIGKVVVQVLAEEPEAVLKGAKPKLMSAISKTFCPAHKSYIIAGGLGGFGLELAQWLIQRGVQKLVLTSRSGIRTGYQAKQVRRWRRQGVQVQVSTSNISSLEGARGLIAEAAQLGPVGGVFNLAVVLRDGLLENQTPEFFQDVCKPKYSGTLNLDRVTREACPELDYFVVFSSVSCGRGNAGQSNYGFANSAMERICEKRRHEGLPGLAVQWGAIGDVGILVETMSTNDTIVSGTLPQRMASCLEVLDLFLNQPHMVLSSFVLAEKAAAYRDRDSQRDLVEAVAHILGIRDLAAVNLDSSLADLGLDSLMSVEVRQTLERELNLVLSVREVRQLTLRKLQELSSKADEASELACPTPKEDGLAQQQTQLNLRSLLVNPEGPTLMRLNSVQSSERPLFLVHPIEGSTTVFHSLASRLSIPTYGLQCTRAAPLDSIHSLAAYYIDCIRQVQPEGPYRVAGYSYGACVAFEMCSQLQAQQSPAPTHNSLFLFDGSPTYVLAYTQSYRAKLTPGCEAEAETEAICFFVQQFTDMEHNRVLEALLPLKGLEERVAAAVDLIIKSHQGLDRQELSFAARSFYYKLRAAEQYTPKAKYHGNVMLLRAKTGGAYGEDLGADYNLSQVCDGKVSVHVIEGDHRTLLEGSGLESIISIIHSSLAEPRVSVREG

O=C(N[C@@H](c1ccccc1)[C@@H]1CCCCN1)c1cccc(C(F)(F)F)c1Cl
inactive: [2] | [3] | [6]
active: [1] 85 µM | [4] 56.7 µM | [5] 53.7 µM | [7] 77.2 µM | [8] 75.9 µM

N[C@@H](Cc1c[nH]c2ccccc12)C(=O)O
inactive: [1] | [2] | [3] | [4] | [5] | [7] | [8]
active: [6] 10.9 µM

C/C=C/C=C/C(=O)O
active: [6] 76.6 µM
inactive: [1] | [2] | [3] | [4] | [5] | [7] | [8]

CC(=O)OCC(COC(C)=O)OC(C)=O
active: [6] 12 µM
inactive: [1] | [2] | [3] | [4] | [5] | [7] | [8]

CC(C)(C)c1ccccc1
inactive: [1] | [2] | [3] | [4] | [5] | [7] | [8]
active: [6] 50 µM

O=C(O)CN(CC(=O)O)CC(=O)O
inactive: [1] | [2] | [3] | [4] | [5] | [7] | [8]
active: [6] 79.4 µM

CCCCC(CC)CO (configuration not stated)
inactive: [1] | [3] | [9] | [4] | [5] | [7] | [8]
active: [2] 59.8 µM | [6] 39.1 µM

CCCC[C@H]1CN(CC2CCOCC2)C(=O)OC12CCN(C1(C)CCN(C(=O)c3c(C)ncnc3C)CC1)CC2
inactive: [1] | [2] | [3] | [4] | [5] | [6] | [7] | [8]

C=CCc1ccc(OC)c(OC)c1
inactive: [1] | [2] | [3] | [9] | [4] | [5] | [6] | [7] | [8]

Cc1cc(Cc2ccc(N)c(C)c2)ccc1N
active: [6] 50 µM
inactive: [1] | [2] | [3] | [4] | [5] | [7] | [8]

COC(=O)[C@H]1[C@H]2C[C@@H]3c4[nH]c5cc(OC)ccc5c4CCN3C[C@H]2C[C@@H](OC(=O)c2cc(OC)c(OC)c(OC)c2)[C@@H]1OC
inactive: [3] | [9] | [7] | [8]
active: [1] 28.1 µM | [2] 14.9 µM | [4] 42.2 µM | [5] 30.5 µM

CSc1ccc(Oc2ccc(S(N)(=O)=O)cc2CN(C)C)cc1C
active: [1] 83.1 µM | [5] 77.7 µM | [6] 69.8 µM
inactive: [2] | [3] | [4] | [7] | [8]

O=C1O[C@H]([C@H](O)CO)C(O)=C1O
inactive: [1] | [2] | [3] | [4] | [5] | [7] | [8]
active: [6] 64.4 µM

Cn1cnc2c1c(=O)[nH]c(=O)n2C
inactive: [1] | [2] | [3] | [9] | [4] | [5] | [7] | [8]

CCCC(=O)O
inactive: [1] | [2] | [3] | [4] | [5] | [6] | [7] | [8]

CCOCCOCCO
inactive: [1] | [2] | [3] | [4] | [5] | [6] | [7] | [8]

CCCCC(CC)COP(=O)(OCC(CC)CCCC)OCC(CC)CCCC (configuration not stated)
active: [6] 25.6 µM
inactive: [1] | [2] | [3] | [4] | [5] | [7] | [8]

CC(C)c1cccc(C(C)C)c1NC(=O)NS(=O)(=O)c1cc(C(C)(C)O)co1
inactive: [1] | [2] | [3] | [4] | [5] | [6] | [7] | [8]

C/C=C/c1ccc(OC)cc1
active: [6] 50 µM
inactive: [1] | [3] | [9] | [4] | [5] | [7] | [8]

O=C(O)c1cccnc1
inactive: [1] | [3] | [4] | [5] | [6] | [7] | [8]

NC=O
inactive: [1] | [2] | [3] | [4] | [5] | [6] | [7] | [8]

Cc1cc(SC2=C(O)C[C@@](CCc3ccc(N)cc3)(C(C)C)OC2=O)c(C(C)(C)C)cc1CO
active: [6] 29.6 µM
inactive: [1] | [2] | [3] | [4] | [5] | [7] | [8]

O=C(NS(=O)(=O)/C=C/c1cccs1)c1ccc(F)cc1Br
inactive: [1] | [3] | [4] | [5] | [7] | [8]
active: [6] 50 µM

CC(C)(O)c1ccc(CNC(=O)c2cccnc2Oc2ccc(F)cc2)cc1
active: [6] 67.4 µM
inactive: [1] | [2] | [3] | [4] | [5] | [7] | [8]

From PubChem BioAssay (EPA / NIEHS)
